BJeLR lethal: BJeLR cell viability loss; BJeLR (HRASV12) viability, CellTiter-Glo ATP luminescence, 48 h; inhibition, % (concentration not given with the values); AID 1554; 300,000 compounds, 0.17% hits; in the data active = inhibition above about 50%
VHR inh abs: blocks human VHR1 dual specificity phosphatase; P51452; recombinant VHR phosphatase, pNPP absorbance; inhibition, % at 13.3 µM; 290,000 compounds, 0.52% hits; AID 1654; in the data active = inhibition above about 50%
Target sequence (P51452 whole entry, looked up): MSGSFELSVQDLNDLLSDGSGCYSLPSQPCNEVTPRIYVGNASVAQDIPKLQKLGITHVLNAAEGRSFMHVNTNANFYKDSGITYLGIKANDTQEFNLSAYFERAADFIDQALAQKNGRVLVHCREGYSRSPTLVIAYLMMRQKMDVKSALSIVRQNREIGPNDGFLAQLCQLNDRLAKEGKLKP
PrPC surface inh: reduces human prion protein on the cell surface; P04156; cell surface PrPC, TR-FRET read-out; inhibition, % at 13.8 µM; 370,000 compounds, 0.43% hits; AID 720596; in the data active = inhibition above about 24%
Sa ugtP lethal: kills S. aureus RN4220 lacking UgtP; 330,000 compounds, 0.54% hits; growth inhibition, % (no concentration beside the values); AID 1259309; S. aureus RN4220 ugtP deletion, OD600 growth, 16 h; in the data active = growth inhibition above about 68%
SARS 3CLpro inh: SARS-CoV 3CLpro protease inhibition | recombinant SARS-CoV 3CLpro, quenched FRET peptide cleavage | inhibition, % at 6 µM | 290,000 compounds, 0.14% hits; in the data active = inhibition above about 12%
Sa RN4220 lethal: S. aureus RN4220 growth inhibition; OD600, 16 h; inhibition, % (test concentration not listed); 330,000 compounds, 0.33% hits; in the data active = inhibition above about 85%
Hits are given with their value; – = inactive; · = no result given. The list is not random: actives were taken first. Their share in the collection is about 1.4%.

SMILES	BJeLR lethal	VHR inh abs	PrPC surface inh	Sa ugtP lethal	SARS 3CLpro inh	Sa RN4220 lethal
O=C(NCCN1CCOCC1)c1cc([N+](=O)[O-])ccc1Cl	–	50	–	–	–	–
O=C(Nc1ccc(F)c(Cl)c1)C1CC(=O)n2c(nc3ccccc32)N1 (centres undefined)	–	53	–	–	–	–
CCC(=O)c1c(CC)c2n3c1CCC3CCC2 (centres undefined)	·	·	·	–	·	–
CN(C)C(CNc1ccc(S(C)(=O)=O)cc1[N+](=O)[O-])Cc1ccccc1 (centres undefined)	–	56	–	–	–	–
C=CCc1cc(C=O)cc(OC)c1OCc1ccc(Cl)cc1	–	–	–	86.1	–	–
O=C(Cn1nc(-c2ccccc2)ccc1=O)NCC1COCCO1 (centres undefined)	–	–	–	–	–	–
Clc1ccc2c(NN=Cc3ccc(Br)cc3)ccnc2c1	·	·	·	101	·	101
OCC1OC(OCCc2ccc(O)cc2)C(O)C(O)C1O (centres undefined)	·	·	·	–	·	–
O=C(c1ccc(CS(=O)Cc2ccc(Cl)cc2)o1)N1CCN(c2ccccc2)CC1 (centres undefined)	–	–	–	93.8	–	–
COC(=O)C1CN(C#N)N(c2ccc(Cl)cc2)C12c1ccccc1-c1ccccc12 (centres undefined)	84	–	·	96	–	90
COC(=O)[C@@]1(Cc2ccc(OC)cc2)C2c3cc(C(=O)N(C)C)[nH]c3CC2CN1C(=O)c1ccccc1 (some centres undefined)	·	·	·	–	·	–
O=C1c2ccccc2C(O)N1c1ccc(Cl)cc1 (centres undefined)	–	–	–	–	–	–
COc1ccc(C)cc1Nc1c2c(nc3ccccc13)CCC2	56	–	–	–	–	–
CC(C)c1ccc(NC(=O)CCNC(=O)N2CC(=O)Nc3ccccc32)cc1	–	51.2	–	–	–	–
COc1ccc(C(=O)c2c3ccccc3[n+]([O-])n2CCC(N)=O)cc1	–	·	–	–	·	–
COc1ccc(C2C=CCN(C(=O)NC(C)C)CC(=O)N2Cc2ccc(F)cc2)cc1 (centres undefined)	·	·	·	–	·	–
CCOC1OC(C(=O)N2CCOCC2)=CC(c2cn(C(C)=O)c3ccccc23)C1CCCO (centres undefined)	·	·	·	–	·	–
c1cc(-c2sc(-c3ccncc3)c(-c3ccncc3)c2-c2ccncc2)ccn1	–	52.8	–	–	–	–
CC1CCCCN1S(=O)(=O)c1ccc([N+](=O)[O-])cc1 (centres undefined)	–	–	–	–	–	–
O=[N+]([O-])c1cccc(/C=N/N=C\c2ccccc2)c1	–	59.7	–	·	–	·
Cc1cc(CN2CCOCC2)c(O)c(C2(C)CCCCC2)c1	–	–	–	98.8	–	–
COc1cc(NC(=O)COC(=O)C=Cc2c(C)nn(-c3ccc(F)cc3)c2Cl)cc(OC)c1	·	·	·	–	·	–
NCCCCc1ccc2ccc3cccc4ccc1c2c34	·	·	–	100	·	101
O=C1C=C(c2ccc(C(=O)O)cc2)CC(c2ccc(F)cc2)C1 (centres undefined)	·	·	·	–	·	–
Cc1cccc(C(=O)NCC(=O)NNC(=O)c2ccccc2O)c1	–	·	–	–	·	–
SMILES	BJeLR lethal	VHR inh abs	PrPC surface inh	Sa ugtP lethal	SARS 3CLpro inh	Sa RN4220 lethal
CCc1ccc2[nH]c(=O)c(CN(CCCN3CCOCC3)C(=O)Nc3ccc(Cl)cc3)cc2c1	–	52.6	–	·	–	·
CC(=S)/C=C1\Sc2ccccc2N1C	–	–	–	–	–	–
CCn1cc(C(=O)O)c(=O)c2ccc(C)nc21	–	–	–	–	–	–
COC(=O)c1ccc(C23CC4(C2)C(CN(CC2CCCCC2)C4c2ccccc2)C3c2ccc(Cl)nc2)cc1 (centres undefined)	·	·	·	–	·	–
CC1(C)NC(=O)N(CCCOc2ccccc2Br)C1=O	–	51	–	·	–	·
CC1CC2C3CCC4=CC(=O)C=C[C@]4(C)[C@@]3(Cl)C(O)C[C@]2(C)[C@@]1(O)C(=O)CO (some centres undefined)	·	·	·	–	·	–

Screening results deposited in PubChem BioAssay by several laboratories.
